Assay results from PubChem BioAssay AID2025 (NMMLSC, 2009).
Screen size: about 330,000 compounds; about 980 (0.3%) were called active. For the sample, actives were picked, then their nearest neighbours and some compounds at random. Values without a mark were called inactive.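 How the source made its calls: active means percent response vs DMSO below 50%; inconclusive means fewer than 70 events counted for the yeast strain; inactive means the rest.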

assay: compounds altering RPL19A-GFP fluorescence, TOR branch – cell-based, S. cerevisiae, multiplex flow cytometry, MLPCN, primary screen (AID 2025);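 further: median channel GFP fluorescence of the barcoded RPL19A-GFP strain; ratio of sample median GFP to plate DMSO average so 100% = DMSO; lower means less RPL19A-GFP as with rapamycin TOR inhibition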; conditions: S. cerevisiae RPL19A-GFP strain, 3 h, at 10 µM, stronger effect = lower value

Row | SMILES | percent response vs DMSO
1 | Cc1c(NC(=O)Nc2cccc([N+](=O)[O-])c2)c(=O)n(-c2ccccc2)n1C | 102%
2 | CCCCCC(O)c1cccc(OCc2ccc3ccccc3n2)c1 (stereo not drawn) | 88.3%
3 | COc1ccc(-c2nc3ccccc3n2CCC(C)C)cc1OC | 98.3%
4 | COc1cccc(NC(=O)NCCN2CCCCC2)c1 | 96%
5 | Nn1c(SCC(=O)Nc2nccs2)nncc1=O | 95.5%
6 | CNC[C@H](CC1CCCCC1)NC[C@H](NCCC1CCCC1)[C@H](C)O | 93.9%
7 | Nc1nc(SCc2cccc(Br)c2)n[nH]1 | 99.2%
8 | COc1cc(CNc2ncn[nH]2)ccc1OCc1ccccc1C | 103%
9 | CC(=O)OC(C(=O)NCCc1ccccc1)c1cccnc1 (stereo not drawn) | 47.6% [may fluoresce violet] (active)
10 | O=C(CS(=O)(=O)c1ccc(C(F)(F)F)cn1)NNC(=O)c1ccccc1 | 99.4%
11 | CCC(c1nnnn1Cc1ccco1)N(Cc1cc2cc(OC)ccc2[nH]c1=O)C1CCCCC1 (stereo not drawn) | 39.1% [may fluoresce violet] (active)
12 | CCc1ccccc1S(=O)(=O)Cc1ccc(C(=O)NCCc2ccccc2)o1 | 96.8%
13 | Cc1cccn2c(=O)c3cc(C#N)c(=NC(=O)c4cccnc4)n(CC4CCCO4)c3nc12 (stereo not drawn) | 97.3%
14 | CCOC(=O)c1c(CN(C)C)n(-c2ccccc2)c2cc(Br)c(O)cc12 | 98%
15 | O=C(Cc1c(F)cccc1Cl)Nc1ccc(-n2cnnn2)cc1 | 94.7%
16 | CCCCNC(=O)c1cn(CC)c2cc(N3CCN(C(=O)c4ccco4)CC3)c(F)cc2c1=O | 95.5%
17 | COc1ccccc1S(=O)(=O)NCc1ccc(C(=O)N(C)Cc2ccc(F)cc2)cc1 | 91.3%
18 | O=C(COc1cc2oc(=O)c3c(c2cc1Cl)CCC3)NCCCN1CCOCC1 | 112%
19 | CCOC(=O)C1Nc2ccc(C(F)(F)F)cc2C2C=CCC12 (stereo not drawn) | 93.3%
20 | COc1ccc(S(=O)(=O)NC(C)C(=O)NCc2ccncc2)cc1Cl (stereo not drawn) | 99.9%
21 | O=C(c1ccncc1)c1ccc([N+](=O)[O-])cc1 | 98.9%
22 | NNC(=O)C1CC(O)CN1S(=O)(=O)c1ccc(Cl)cc1 (stereo not drawn) | 101%

Row | SMILES | percent response vs DMSO
23 | CCCC(=O)N(CCc1ccccc1)Cc1nc2ccccc2c(=O)[nH]1 | 90.4%
24 | Cc1cc(NC(=O)COc2ccc([N+](=O)[O-])cc2)no1 | 105%
25 | COc1cc(C2C3=C(CCCC3=O)OC3=C2C(=O)CCC3)ccc1OCC(=O)Nc1ccccc1 | 110%
26 | CCOC(=O)c1c(CN2CCOCC2)n(-c2ccccc2)c2ccc(O)cc12 | 14.2% [may fluoresce violet] (active)
27 | Cc1cccc(NC(=O)Cn2c(=O)n(Cc3ccccc3)c(=O)c3c(C)c(C)sc32)c1 | 104%
28 | Cc1ccc(NC(=S)N(CCCN2CCCC2)Cc2cccn2Cc2ccc(Cl)cc2)cc1 | 99.4%
29 | O=C(NCc1ccccn1)c1ccc2nc(-c3ccco3)c(-c3ccco3)nc2c1 | 99.4%
30 | COc1ccc(C2=Nn3c(nnc3-c3ccccc3OC)SC2)cc1OC1CCCC1 | 92.8%
31 | O=C(c1cc2ccccc2o1)N1CCN(c2cccc(C(F)(F)F)c2)CC1 | 98.3%
32 | Cc1cc(-c2ccc(C)c(S(=O)(=O)Nc3ccc(S(N)(=O)=O)cc3)c2)on1 | 99%
33 | Cc1ccc(NC(=O)CCOc2ccccc2)cc1S(=O)(=O)Nc1ccccc1Cl | 102%
34 | Oc1ccc2ccc3cccc[n+]3c2c1 | 100%
35 | O=C(Cc1ccccc1)NNS(=O)(=O)c1ccc([N+](=O)[O-])cc1 | 97.4%
36 | CCOc1ccccc1NC(=O)C12CC3CC(C1)CC(c1ccc(C)cc1)(C3)C2 | 101%
37 | Cc1cccc(NC(=O)c2cccc(C(=O)Nc3cccc(C)c3C)n2)c1C | 49.4% [may fluoresce violet] (active)
38 | FC(F)(F)Oc1ccc(-c2cn3cccnc3n2)cc1 | 30.4% [may fluoresce violet] (active)
39 | Cc1ccc(C2SCC(=O)N2c2ccccc2)cc1 (stereo not drawn) | 103%
40 | COc1ccc(NC(=O)c2cccc(Cl)c2)c[n+]1[O-] | 106%
41 | Cc1nccn1CC(=O)N/N=C/c1ccc(O)c(O)c1 | 103%
42 | O=c1c2c(nc3nc[nH]n13)CCC2 | 19.2% [may fluoresce violet] (active)
43 | O=C(CS(=O)(=O)c1cn(Cc2cccc(F)c2)c2ccccc12)N1CCCCC1 | 43% [may fluoresce violet] (active)
